Measurements from ChEMBL document CHEMBL1961873, “Compounds: GSK PKIS; Assays: Nanosyn kinase panel” (2012).

Assays:
[1] = target: Sphingosine kinase 1 (Homo sapiens) (UniProt Q9NYA1); settings: at 1 µM;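 further: mean SPHK1 inhibition value reported from the GSK PKIS kinase panel screen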
[2] = target: T1, Sphingosine kinase 2 (Homo sapiens) (UniProt Q9NRA0); settings: at 0.1 µM
T1 sequence (whole entry): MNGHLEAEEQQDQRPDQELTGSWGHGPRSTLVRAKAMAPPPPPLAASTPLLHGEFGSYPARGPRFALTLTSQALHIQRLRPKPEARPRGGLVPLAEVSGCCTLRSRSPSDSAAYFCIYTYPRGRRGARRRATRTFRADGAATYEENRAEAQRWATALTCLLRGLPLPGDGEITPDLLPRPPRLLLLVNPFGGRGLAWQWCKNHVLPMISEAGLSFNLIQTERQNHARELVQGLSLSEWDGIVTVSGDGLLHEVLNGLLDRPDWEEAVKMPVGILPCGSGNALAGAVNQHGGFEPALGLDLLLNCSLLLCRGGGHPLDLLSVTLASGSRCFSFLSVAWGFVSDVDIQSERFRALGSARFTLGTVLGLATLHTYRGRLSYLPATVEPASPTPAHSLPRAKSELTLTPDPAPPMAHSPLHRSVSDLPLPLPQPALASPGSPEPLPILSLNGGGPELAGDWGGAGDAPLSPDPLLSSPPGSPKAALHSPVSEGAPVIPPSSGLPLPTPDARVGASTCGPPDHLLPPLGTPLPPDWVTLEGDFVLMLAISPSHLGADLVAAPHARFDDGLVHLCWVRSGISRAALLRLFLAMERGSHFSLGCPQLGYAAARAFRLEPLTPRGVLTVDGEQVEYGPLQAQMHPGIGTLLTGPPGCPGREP

[3] = target: T1, Sphingosine kinase 2 (Homo sapiens); settings: at 1 µM
[4] = target: Casein kinase II subunit alpha (Homo sapiens) (UniProt P68400); settings: at 0.1 µM
[5] = target: Casein kinase II subunit alpha (Homo sapiens) (UniProt P68400); settings: at 1 µM
[6] = target: T2, Inhibitor of nuclear factor kappa-B kinase subunit alpha (Homo sapiens) (UniProt O15111); settings: at 0.1 µM
T2 sequence (whole entry): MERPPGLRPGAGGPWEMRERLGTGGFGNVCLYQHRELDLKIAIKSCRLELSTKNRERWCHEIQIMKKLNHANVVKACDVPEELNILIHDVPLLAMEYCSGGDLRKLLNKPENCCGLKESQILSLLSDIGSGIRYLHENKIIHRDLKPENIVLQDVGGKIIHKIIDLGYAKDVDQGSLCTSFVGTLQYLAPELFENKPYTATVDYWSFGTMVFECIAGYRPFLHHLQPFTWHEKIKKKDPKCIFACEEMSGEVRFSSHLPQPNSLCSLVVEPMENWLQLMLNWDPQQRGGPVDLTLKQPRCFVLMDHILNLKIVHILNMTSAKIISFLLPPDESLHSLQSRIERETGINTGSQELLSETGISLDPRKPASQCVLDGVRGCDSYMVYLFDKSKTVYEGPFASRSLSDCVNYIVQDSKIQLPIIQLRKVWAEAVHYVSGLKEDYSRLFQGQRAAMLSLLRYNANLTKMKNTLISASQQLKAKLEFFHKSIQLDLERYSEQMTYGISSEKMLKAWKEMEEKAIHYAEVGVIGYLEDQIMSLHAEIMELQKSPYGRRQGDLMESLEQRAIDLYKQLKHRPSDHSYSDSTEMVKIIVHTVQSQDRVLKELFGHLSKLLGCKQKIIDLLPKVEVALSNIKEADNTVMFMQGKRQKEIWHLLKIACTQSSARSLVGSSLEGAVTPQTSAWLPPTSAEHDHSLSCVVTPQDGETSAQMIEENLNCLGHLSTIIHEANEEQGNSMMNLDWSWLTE

[7] = target: T2, Inhibitor of nuclear factor kappa-B kinase subunit alpha (Homo sapiens); settings: at 1 µM
[8] = target: T3, Inhibitor of nuclear factor kappa-B kinase subunit beta (Homo sapiens) (UniProt O14920); settings: at 0.1 µM
T3 sequence (whole entry): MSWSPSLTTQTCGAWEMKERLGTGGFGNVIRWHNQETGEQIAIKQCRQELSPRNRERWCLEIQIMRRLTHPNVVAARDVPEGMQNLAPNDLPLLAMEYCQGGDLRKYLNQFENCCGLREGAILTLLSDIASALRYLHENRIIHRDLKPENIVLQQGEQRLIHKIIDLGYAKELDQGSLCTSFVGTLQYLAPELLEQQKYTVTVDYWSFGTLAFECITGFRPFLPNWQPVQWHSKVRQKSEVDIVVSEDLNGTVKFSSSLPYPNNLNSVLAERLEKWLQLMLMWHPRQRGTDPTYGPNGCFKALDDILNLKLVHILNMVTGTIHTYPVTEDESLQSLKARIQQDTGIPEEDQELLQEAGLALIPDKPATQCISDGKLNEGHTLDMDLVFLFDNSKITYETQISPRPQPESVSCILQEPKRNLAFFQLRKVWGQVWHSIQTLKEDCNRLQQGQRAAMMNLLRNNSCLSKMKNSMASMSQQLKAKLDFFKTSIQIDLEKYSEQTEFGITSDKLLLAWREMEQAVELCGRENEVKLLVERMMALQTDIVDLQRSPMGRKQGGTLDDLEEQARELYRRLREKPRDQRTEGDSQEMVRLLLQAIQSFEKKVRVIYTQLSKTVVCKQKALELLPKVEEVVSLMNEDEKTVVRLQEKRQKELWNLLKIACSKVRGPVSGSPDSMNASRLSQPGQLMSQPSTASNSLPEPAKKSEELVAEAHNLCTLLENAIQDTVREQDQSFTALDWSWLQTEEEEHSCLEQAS

[9] = target: T3, Inhibitor of nuclear factor kappa-B kinase subunit beta (Homo sapiens); settings: at 1 µM
[10] = target: T4, Inhibitor of nuclear factor kappa-B kinase subunit epsilon (Homo sapiens) (UniProt Q14164); settings: at 0.1 µM
T4 sequence (whole entry): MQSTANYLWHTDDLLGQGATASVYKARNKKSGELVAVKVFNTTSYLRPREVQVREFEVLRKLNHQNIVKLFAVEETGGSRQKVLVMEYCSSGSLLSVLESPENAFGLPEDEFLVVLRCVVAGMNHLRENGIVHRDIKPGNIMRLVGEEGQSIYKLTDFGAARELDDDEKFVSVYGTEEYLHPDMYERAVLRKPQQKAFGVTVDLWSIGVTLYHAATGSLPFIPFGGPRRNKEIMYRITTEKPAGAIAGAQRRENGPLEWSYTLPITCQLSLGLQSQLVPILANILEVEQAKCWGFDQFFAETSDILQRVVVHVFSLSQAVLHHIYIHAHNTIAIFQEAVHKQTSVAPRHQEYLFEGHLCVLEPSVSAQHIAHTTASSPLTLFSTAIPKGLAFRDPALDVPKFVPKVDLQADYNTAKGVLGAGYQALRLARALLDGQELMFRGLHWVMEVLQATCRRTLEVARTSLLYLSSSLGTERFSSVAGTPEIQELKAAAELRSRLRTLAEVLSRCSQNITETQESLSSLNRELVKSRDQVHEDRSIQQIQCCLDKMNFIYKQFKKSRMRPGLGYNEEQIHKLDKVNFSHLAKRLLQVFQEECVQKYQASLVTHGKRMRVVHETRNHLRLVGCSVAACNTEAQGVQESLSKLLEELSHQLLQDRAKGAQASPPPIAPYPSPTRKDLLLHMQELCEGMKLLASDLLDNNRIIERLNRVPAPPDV

[11] = target: T4, Inhibitor of nuclear factor kappa-B kinase subunit epsilon (Homo sapiens); settings: at 1 µM
[12] = target: T5, Serine/threonine-protein kinase Nek1 (Homo sapiens) (UniProt Q96PY6); settings: at 0.1 µM
T5 sequence (whole entry): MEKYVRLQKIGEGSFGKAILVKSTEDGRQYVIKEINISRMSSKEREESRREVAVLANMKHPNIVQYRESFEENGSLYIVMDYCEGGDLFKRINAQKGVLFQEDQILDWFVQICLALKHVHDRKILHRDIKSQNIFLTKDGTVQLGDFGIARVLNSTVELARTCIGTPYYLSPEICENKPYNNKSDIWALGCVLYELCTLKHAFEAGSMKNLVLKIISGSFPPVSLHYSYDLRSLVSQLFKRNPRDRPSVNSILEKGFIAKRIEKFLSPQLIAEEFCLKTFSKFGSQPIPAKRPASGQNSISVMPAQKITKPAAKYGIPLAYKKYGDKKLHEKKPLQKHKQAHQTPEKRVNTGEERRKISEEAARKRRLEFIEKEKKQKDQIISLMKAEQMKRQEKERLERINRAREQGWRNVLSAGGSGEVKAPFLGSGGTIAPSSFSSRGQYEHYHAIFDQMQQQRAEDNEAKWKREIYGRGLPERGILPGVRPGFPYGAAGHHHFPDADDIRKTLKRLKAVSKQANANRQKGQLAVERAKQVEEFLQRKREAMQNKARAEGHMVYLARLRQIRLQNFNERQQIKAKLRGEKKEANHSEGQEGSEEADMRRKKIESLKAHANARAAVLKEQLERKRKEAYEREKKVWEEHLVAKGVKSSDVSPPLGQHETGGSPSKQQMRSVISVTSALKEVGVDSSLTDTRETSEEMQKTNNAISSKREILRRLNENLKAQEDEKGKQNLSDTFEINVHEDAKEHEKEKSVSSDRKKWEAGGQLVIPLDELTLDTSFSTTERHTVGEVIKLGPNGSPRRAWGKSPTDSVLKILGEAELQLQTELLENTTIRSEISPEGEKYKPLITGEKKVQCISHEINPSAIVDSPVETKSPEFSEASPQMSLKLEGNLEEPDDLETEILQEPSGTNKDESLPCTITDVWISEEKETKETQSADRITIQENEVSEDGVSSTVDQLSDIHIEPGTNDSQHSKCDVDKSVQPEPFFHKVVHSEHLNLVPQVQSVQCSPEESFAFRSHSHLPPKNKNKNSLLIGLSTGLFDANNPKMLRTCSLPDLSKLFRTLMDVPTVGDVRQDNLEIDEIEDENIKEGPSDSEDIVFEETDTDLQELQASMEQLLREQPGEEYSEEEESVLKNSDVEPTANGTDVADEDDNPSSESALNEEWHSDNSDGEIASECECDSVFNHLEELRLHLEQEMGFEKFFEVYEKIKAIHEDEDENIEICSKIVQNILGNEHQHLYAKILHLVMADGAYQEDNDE

[13] = target: T5, Serine/threonine-protein kinase Nek1 (Homo sapiens); settings: at 1 µM
[14] = target: T6, Serine/threonine-protein kinase Nek2 (Homo sapiens) (UniProt P51955); settings: at 0.1 µM
T6 sequence (whole entry): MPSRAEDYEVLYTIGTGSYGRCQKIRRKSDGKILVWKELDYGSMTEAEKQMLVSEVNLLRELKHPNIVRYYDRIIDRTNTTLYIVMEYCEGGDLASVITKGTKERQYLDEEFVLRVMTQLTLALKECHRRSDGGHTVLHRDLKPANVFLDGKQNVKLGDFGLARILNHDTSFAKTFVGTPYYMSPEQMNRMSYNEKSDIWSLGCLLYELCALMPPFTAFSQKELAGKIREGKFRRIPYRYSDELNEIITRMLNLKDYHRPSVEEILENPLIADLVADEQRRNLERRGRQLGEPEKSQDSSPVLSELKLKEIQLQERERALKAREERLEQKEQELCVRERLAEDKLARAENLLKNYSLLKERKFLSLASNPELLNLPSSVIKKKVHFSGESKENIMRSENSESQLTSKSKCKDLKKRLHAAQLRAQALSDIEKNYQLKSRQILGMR

[15] = target: T6, Serine/threonine-protein kinase Nek2 (Homo sapiens); settings: at 1 µM
[16] = target: Serine/threonine-protein kinase Nek6 (Homo sapiens) (UniProt Q9HC98); settings: at 0.1 µM
[17] = target: Serine/threonine-protein kinase Nek6 (Homo sapiens) (UniProt Q9HC98); settings: at 1 µM
[18] = target: Serine/threonine-protein kinase Nek7 (Homo sapiens) (UniProt Q8TDX7); settings: at 0.1 µM
[19] = target: Serine/threonine-protein kinase Nek7 (Homo sapiens) (UniProt Q8TDX7); settings: at 1 µM
[20] = target: T7, Serine/threonine-protein kinase Nek9 (Homo sapiens) (UniProt Q8TD19); settings: at 0.1 µM;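 further: reported value is the mean percent inhibition of NEK9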
T7 sequence (whole entry): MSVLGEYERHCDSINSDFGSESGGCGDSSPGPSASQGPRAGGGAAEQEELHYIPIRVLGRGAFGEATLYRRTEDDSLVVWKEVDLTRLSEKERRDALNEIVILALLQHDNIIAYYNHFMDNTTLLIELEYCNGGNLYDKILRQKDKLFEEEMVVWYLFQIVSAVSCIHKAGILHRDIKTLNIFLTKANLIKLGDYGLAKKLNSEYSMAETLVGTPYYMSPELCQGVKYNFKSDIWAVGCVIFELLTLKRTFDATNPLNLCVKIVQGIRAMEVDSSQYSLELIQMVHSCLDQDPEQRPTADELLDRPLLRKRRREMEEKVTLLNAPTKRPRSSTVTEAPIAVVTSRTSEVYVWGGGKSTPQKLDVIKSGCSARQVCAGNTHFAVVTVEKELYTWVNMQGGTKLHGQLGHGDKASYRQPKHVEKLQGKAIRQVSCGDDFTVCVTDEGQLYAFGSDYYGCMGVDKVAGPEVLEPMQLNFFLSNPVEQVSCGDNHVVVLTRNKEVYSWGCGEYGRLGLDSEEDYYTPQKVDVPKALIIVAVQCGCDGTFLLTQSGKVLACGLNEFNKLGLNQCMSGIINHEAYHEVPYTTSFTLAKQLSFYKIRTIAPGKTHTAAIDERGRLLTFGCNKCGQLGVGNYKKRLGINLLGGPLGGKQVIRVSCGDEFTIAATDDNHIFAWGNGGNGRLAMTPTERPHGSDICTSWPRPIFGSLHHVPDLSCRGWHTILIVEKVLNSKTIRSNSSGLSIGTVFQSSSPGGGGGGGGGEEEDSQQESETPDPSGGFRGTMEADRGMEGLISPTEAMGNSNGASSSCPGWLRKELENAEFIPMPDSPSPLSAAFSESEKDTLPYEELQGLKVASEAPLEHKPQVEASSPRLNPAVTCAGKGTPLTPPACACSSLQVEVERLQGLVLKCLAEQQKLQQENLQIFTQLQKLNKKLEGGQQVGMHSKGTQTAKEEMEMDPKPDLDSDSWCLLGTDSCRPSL

Chain of Serine/threonine-protein kinase Nek6 (Homo sapiens) (Q9HC98 whole entry): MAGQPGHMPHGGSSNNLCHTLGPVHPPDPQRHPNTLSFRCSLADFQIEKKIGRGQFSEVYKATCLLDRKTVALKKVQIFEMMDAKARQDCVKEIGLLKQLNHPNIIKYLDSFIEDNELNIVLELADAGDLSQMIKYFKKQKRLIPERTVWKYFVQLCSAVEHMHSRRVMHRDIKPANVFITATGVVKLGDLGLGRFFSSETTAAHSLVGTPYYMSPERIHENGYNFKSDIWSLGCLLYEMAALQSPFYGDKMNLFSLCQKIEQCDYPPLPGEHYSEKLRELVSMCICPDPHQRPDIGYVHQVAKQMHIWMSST
Chain of Casein kinase II subunit alpha (Homo sapiens) (P68400 whole entry, looked up): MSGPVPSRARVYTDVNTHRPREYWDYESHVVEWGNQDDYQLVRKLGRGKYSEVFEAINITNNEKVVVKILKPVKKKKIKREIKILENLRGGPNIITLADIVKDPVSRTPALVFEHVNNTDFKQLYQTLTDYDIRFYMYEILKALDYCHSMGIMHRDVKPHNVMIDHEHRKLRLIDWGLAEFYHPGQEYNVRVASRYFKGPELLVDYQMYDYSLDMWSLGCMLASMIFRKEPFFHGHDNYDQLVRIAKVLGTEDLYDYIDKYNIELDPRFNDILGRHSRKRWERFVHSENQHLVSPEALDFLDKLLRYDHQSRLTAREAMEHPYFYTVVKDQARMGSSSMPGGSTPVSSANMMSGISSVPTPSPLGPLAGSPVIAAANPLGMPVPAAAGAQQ
Chain of Serine/threonine-protein kinase Nek7 (Homo sapiens) (Q8TDX7 whole entry, looked up): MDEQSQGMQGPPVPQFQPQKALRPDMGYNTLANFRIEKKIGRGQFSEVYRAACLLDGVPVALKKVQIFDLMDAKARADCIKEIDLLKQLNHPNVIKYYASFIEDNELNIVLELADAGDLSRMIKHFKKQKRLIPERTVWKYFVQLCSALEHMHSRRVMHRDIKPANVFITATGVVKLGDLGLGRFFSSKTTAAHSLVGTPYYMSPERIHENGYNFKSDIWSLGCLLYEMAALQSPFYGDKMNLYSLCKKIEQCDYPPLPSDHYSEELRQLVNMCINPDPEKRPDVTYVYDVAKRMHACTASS
Chain of Sphingosine kinase 1 (Homo sapiens) (Q9NYA1 whole entry): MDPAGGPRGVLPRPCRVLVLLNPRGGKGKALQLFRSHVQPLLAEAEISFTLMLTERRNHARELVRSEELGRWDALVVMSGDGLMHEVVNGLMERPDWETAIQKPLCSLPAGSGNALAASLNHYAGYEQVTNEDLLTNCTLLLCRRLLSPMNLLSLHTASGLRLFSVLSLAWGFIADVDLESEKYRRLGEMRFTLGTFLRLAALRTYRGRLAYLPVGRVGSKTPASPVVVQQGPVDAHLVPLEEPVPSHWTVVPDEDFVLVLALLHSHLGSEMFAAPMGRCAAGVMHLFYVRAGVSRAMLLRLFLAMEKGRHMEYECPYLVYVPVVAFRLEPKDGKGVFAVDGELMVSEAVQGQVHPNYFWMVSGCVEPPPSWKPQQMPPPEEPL

Row | Structure (SMILES) | inhibition [1] [%] | inhibition [2] [%] | inhibition [3] [%] | inhibition [4] [%] | inhibition [5] [%] | inhibition [6] [%] | inhibition [7] [%] | inhibition [8] [%] | inhibition [9] [%] | inhibition [10] [%] | inhibition [11] [%] | inhibition [12] [%] | inhibition [13] [%] | inhibition [14] [%] | inhibition [15] [%] | inhibition [16] [%] | inhibition [17] [%] | inhibition [18] [%] | inhibition [19] [%] | inhibition [20] [%]
1 | N#Cc1c(NC(=O)c2cccc3ccccc23)sc2c1CCCC2 | -0.69 | 1.73 | 0.03 | 1.53 | -0.03 | 5.48 | 6.29 | 3.31 | 2.19 | 4.91 | 1.87 | 1.19 | 1.42 | 3.93 | 4.37 | 3.32 | 1.3 | 5.78 | 3.68 | 5.96
2 | CCCN1CCC=C(c2ccc(Nc3nc(Nc4ccccc4C(N)=O)c4cc[nH]c4n3)c(C)c2)C1 | 1.28 | -1.02 | 0.04 | 33.7 | 72 | 13.6 | 16 | 5.1 | 8.74 | 9.65 | 10.3 | 3.93 | 8.78 | 6.91 | 7.52 | 0.8 | 5.18 | 4.64 | 14 | 7.78
